# From article PMC5540273 (PLoS ONE, 2017)
# Columns and labels:
# Settings in all cases: concentration: 1 μM, replicates: in singlicate; n = 1
# [1] = test system: MARK4
# [2] = test system: MAST1
# [3] = test system: T1, MEK1
# T1 construct: gene MAP2K1
# [4] = test system: T2, MEK2
# T2 construct: gene MAP2K2
# [5] = test system: T3, MEK3
# T3 construct: gene MAP2K3
# [6] = test system: T4, MEK4
# T4 construct: gene MAP2K4
# [7] = test system: T5, MEK5
# T5 construct: gene MAP2K5
# [8] = test system: T6, MEK6
# T6 construct: gene MAP2K6
# [9] = test system: MELK
# [10] = test system: MERTK
# 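Also: KINOMEscan kinase panel screen.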
Compound,%Inh [1],%Inh [2],%Inh [3],%Inh [4],%Inh [5],%Inh [6],%Inh [7],%Inh [8],%Inh [9],%Inh [10]
COc1cccc(C2=C(Nc3cccc(C(=O)O)c3)C(=O)NC2=O)c1 [SB-390770],23%,35%,0%,10%,0%,16%,4%,0%,21%,3%
COc1cc2nccc(Nc3cccc(Oc4ccccc4)c3)c2cc1OC.Cl [GW284543],1%,7%,87%,88%,0%,0%,99.9%,0%,8%,0%
Nc1ncnc2c1ncn2-c1ccc(Cl)cc1 [AH2635],13%,0%,0%,0%,0%,12%,48%,0%,0%,10%
O=C(NCc1cccs1)c1cc(C(=O)c2c(Cl)cccc2Cl)c[nH]1 [GW823670],0%,0%,4%,25%,1%,0%,7%,5%,26%,0%
CCC(=O)c1c(-c2ccccc2)c2cc(Cl)ccc2c(=O)n1Cc1cc(C(=O)NC2CC2)n(C)n1,13%,47%,6%,3%,2%,8%,11%,22%,0%,5%
O=C(Nc1n[nH]c2nc(-c3ccccc3)c(Br)cc12)C1CC1 [SB-708998],0%,0%,0%,0%,0%,21%,42%,0%,6%,27%
COc1cc2ncn(-c3cc(OCCCc4ccccc4)c(C(N)=O)s3)c2cc1OC [GSK205189],0%,0%,0%,0%,0%,0%,96.8%,0%,0%,0%
COc1ccc(CNC(=O)NC2CCN(c3ccnc(Nc4ccc(F)cc4)n3)C2)cc1 (stereo not shown) [GSK1379706],3%,53%,29%,21%,0%,28%,25%,12%,21%,39%
Nc1nc(-c2ccccc2F)c(-c2ccnc3ccccc23)s1 [GW560459],0%,0%,0%,0%,0%,40%,50%,5%,0%,0%
COc1ccc(-n2cnc3c(N)ncnc32)cc1 [SKF-97236],19%,0%,0%,0%,11%,29%,56%,0%,0%,35%
Cc1nn2c(=O)cc(N3CCOCC3)nc2n1Cc1cccc(Cl)c1Cl [GSK2342769],0%,2%,0%,0%,0%,31%,0%,0%,8%,10%
Nc1ncnc2c1ncn2-c1cccc(F)c1 [SKF-97560],0%,19%,34%,31%,43%,22%,31%,0%,22%,24%
Cc1nnc(-c2ccc3ncn(-c4ccc(S(C)=O)cc4)c3c2)o1 (stereo not shown),0%,0%,2%,22%,15%,8%,0%,13%,13%,1%
CCc1nc(-c2cccc(C)c2)c(-c2ccncc2)s1,0%,0%,2%,48%,23%,0%,34%,0%,0%,0%
COC(=O)c1c(-c2ccccc2)c2cc(Br)ccc2c(=O)n1Cc1ccc(S(C)(=O)=O)cc1,1%,21%,13%,7%,2%,17%,29%,17%,12%,4%
O=C(NCCNc1ccnc(Nc2ccc(F)cc2)n1)Nc1ccc2c(c1)OCO2 [GSK1379882],0%,4%,9%,19%,4%,10%,9%,8%,8%,0%
C[C@@H]1CC[C@H](C(=O)NC2CCCCC2)CN1c1cc(-c2ccc3c(N)n[nH]c3c2)nc(N)n1 [GSK2291363],11%,0%,0%,0%,18%,27%,35%,9%,26%,33%

Compound,%Inh [1],%Inh [2],%Inh [3],%Inh [4],%Inh [5],%Inh [6],%Inh [7],%Inh [8],%Inh [9],%Inh [10]
COc1ccc(-c2coc3ccc(-c4nnc(SCc5cccc(C#N)c5)o4)cc23)cc1,13%,31%,4%,13%,0%,38%,21%,16%,11%,0%
CN(C)c1cc(-c2ccc3c(N)n[nH]c3c2)nc(N)n1 [GSK2219329],1%,0%,0%,0%,0%,0%,13%,8%,0%,21%
COc1ccc(-c2cc3c(C)nc(N)nc3n([C@H]3CC[C@H](O)CC3)c2=O)cn1,0%,0%,0%,0%,0%,0%,0%,0%,3%,0%
Cc1nc(N(C)[C@H]2CN(C(=O)CC#N)CC[C@H]2C)c2cc[nH]c2n1,12%,0%,2%,4%,10%,0%,0%,0%,0%,24%
Cl.NS(=O)(=O)c1cccc(Nc2cc(-c3ccc(F)cc3)n[nH]2)c1 [GW824645],6%,9%,12%,45%,22%,27%,70%,0%,0%,0%
COc1cccc(C2=C(N(C)c3ccccc3)C(=O)NC2=O)c1 [SB-334865],1%,0%,0%,0%,0%,4%,6%,0%,0%,18%
COc1cc2ncn(-c3cc(OCc4ccc(S(C)(=O)=O)cc4)c(C(N)=O)s3)c2cc1OC [GW869979],0%,5%,30%,25%,28%,6%,81%,0%,8%,0%
CCC(=O)c1c(-c2ccccc2)c2cc(Cl)ccc2c(=O)n1Cc1ccc(C(=O)O)cc1,0%,11%,0%,3%,0%,0%,0%,0%,0%,0%
Nc1ncnc2c1ncn2-c1cccc2ccccc12 [SKF-97184],29%,53%,5%,24%,38%,8%,26%,22%,0%,0%
COc1cc(Nc2ccnc3ccc(C(F)(F)F)cc23)cc(OC)c1OC [GW577382],11%,4%,14%,0%,0%,32%,50%,0%,13%,27%
OCCCNc1nccc(-c2c(-c3cccc(C(F)(F)F)c3)nn3cc(C(F)(F)F)ccc23)n1 [GW630813],0%,0%,0%,0%,0%,0%,7%,0%,0%,12%
Cl.c1ccc(Cn2cnc3cc(Nc4ncnc5ccccc45)ccc32)cc1 [GW272142],0%,0%,0%,0%,0%,8%,56%,0%,13%,10%
COc1cc2ncn(-c3cc(OCc4ccncc4)c(C(N)=O)s3)c2cc1OC [GSK336313],0%,0%,3%,4%,0%,8%,88%,44%,0%,0%
O=C(Nc1n[nH]c2cc(-c3ccccc3F)ccc12)C1CC1 [SB-733371],0%,52%,0%,14%,16%,0%,48%,0%,0%,0%
Nc1nc(N)c2nc(-c3ccccc3)[nH]c2n1 [SKF-12778],11%,0%,0%,13%,0%,1%,18%,0%,9%,47%
COc1cc(Nc2nccc(N3CCC(NC(=O)C4COc5ccccc5O4)C3)n2)cc(OC)c1OC (stereo not shown) [GSK1379761],0%,0%,25%,0%,0%,0%,97.2%,0%,11%,36%
CCCNC(=O)Nc1ccc(Oc2ncnc3ccn(C)c23)cc1,9%,0%,0%,0%,0%,10%,61%,14%,7%,13%
